Measurements: PubChem BioAssay
Activity calls are given as the source filed them.

Assay: JC-1 mitochondrial signal, unstimulated MM1S myeloma – cell-based, JC-1 fluorescence, 24 h, 100 nL compound, profiling panel (AID 1170)
Conditions: MM1S mitochondrial potential, higher = more signal
Note: test concentration not given here.

SMILES | z-score
O=C1c2ccccc2[C@](Cc2ccccc2I)(C(=O)NC2CC2)[C@H](c2ccc(CO)cc2)N1Cc1ccccc1Cl | -0.664
CCOC(=O)C[C@H]1[C@H](OC(=O)Cc2ccc3c(c2)OCO3)[C@@H](NC(=O)c2ccccc2)c2cc(OCCCO)ccc2N1C(=O)c1ccccc1 | -0.96
CCOC(=O)C1=CC[C@@H](c2ccc(N(CC)CC)cc2)N(S(=O)(=O)c2ccc(C)cc2)[C@H]1c1ccc([N+](=O)[O-])cc1 | -0.609
COC(=O)C(CC#Cc1ccc2c(c1)[C@]1(C(=O)N2)[C@H](C(=O)N2CCc3cc(OC)c(OC)cc3C2)[C@H]2C(=O)O[C@H](c3ccccc3)[C@H](c3ccccc3)N2[C@@H]1c1ccc(OCCO)cc1)C(=O)OC | -1.49
CC(C)N1C(=O)c2ccccc2[C@](C)(C(=O)O)[C@@H]1c1ccc(CO)cc1 | -0.188
C=CCC(OC(C)=O)[C@@H]1[C@@H](N(Cc2ccc(-c3ccccc3)cc2)C(=O)c2cccc3ccccc23)c2cc(OCCCO)ccc2N1C(=O)c1ccc2ccccc2n1 (stereo partly specified) | 0.506
[N-]=[N+]=Nc1ccccc1[C@H]1OC(c2ccc(OCCCO)cc2)=N[C@@]1(Cc1ccccc1)C(=O)NCc1ccccc1 | -2.17
COCCCNC(=O)[C@]1(CCS(=O)(=O)c2ccccc2)N=C(c2ccc(OCCCO)cc2)O[C@@H]1c1ccccc1 | -0.801
NC(=O)NCC#Cc1ccc2c(c1)[C@]1(C(=O)N2)[C@H](c2ccc(OCCO)cc2)N2[C@H](c3ccccc3)[C@H](c3ccccc3)OC(=O)[C@H]2[C@@H]1C(=O)N1CCCCCCC1 | -1.02
O=C1C[C@@](C(=O)O)(c2ccc([N+](=O)[O-])cc2)[C@@H](c2ccc(CO)cc2)N1CC12CC3CC(CC(C3)C1)C2 | -0.811
O=C1C[C@@](C(=O)NCc2ccccc2)(c2ccc([N+](=O)[O-])cc2)[C@@H](c2ccc(CO)cc2I)N1C1CCCCC1 | 0.576
COc1cccc(C[C@H]2C[C@@H](CO[Si](C(C)C)(C(C)C)C(C)C)N3C(=O)[C@]4(C(C)=O)O[C@]23[C@H]2C(=O)N(C)C(=O)[C@H]24)c1 | -1.96
COCC(=C=CC[C@@H](O)c1ccccc1OCCO)C[C@@H](O)COCc1ccccc1 | 1.59
COC(=O)C(CC#Cc1ccc2c(c1)[C@]1(C(=O)N2)[C@H](C(=O)N2CCc3cc(OC)c(OC)cc3C2)[C@H]2C(=O)O[C@H](c3ccccc3)[C@H](c3ccccc3)N2[C@@H]1c1ccc(O)cc1)C(=O)OC | 0.567
CN1C(=O)C2C=CC(C(O)COCc3ccccc3)N(Nc3ccccc3)C2C1=O (stereo unspecified) | -0.178
Cc1ccccc1C(O)C1C=CC2C(=O)N(Cc3ccccc3)C(=O)C2N1n1cnnc1 (stereo unspecified) | -0.806

Assay: resazurin metabolic signal in A549 cells – cell-based, resazurin fluorescence, 24 h, PK04 Diversity Set, profiling panel (AID 1171)
Conditions: A549 viability, higher = more signal, called active from +8 up or from −8 down

SMILES | z-score
Cc1cc(C)c(C(O)C2C=CC3C(=O)N(c4ccccc4)C(=O)C3N2Nc2ccccc2)c(C)c1 (stereo unspecified) | -0.825 (inactive)
O=C1O[C@H](c2ccccc2)[C@H](c2ccccc2)N2[C@H]1[C@@H](C(=O)N1CCN(c3ncccn3)CC1)[C@]1(C(=O)Nc3ccc(C#CCCO)cc31)[C@H]2c1ccc(OCCO)cc1 | 0.978 (inactive)
O=C1CSC(c2cccc([N+](=O)[O-])c2)N1c1ccccc1 (stereo unspecified) | -0.292 (inactive)
COC(=O)C(CC#Cc1ccc2c(c1)[C@]1(C(=O)N2)[C@H](c2ccc(O)cc2)N2[C@H](c3ccccc3)[C@H](c3ccccc3)OC(=O)[C@H]2[C@@H]1C(=O)O)C(=O)OC | -0.279 (inactive)
COCCCNC(=O)[C@@]1(Cc2ccccc2I)c2ccccc2C(=O)N(Cc2ccccc2Cl)[C@H]1c1ccc(CO)cc1 | 2.16 (inactive)
COC(=O)[C@]1(Cc2ccccc2CN=[N+]=[N-])N=C(c2ccc(OCCCO)cc2)O[C@@H]1c1ccccc1 | -2.91 (inactive)
CN(C)CCCCCCNC(=O)[C@@H]1C[C@@H]2C(=O)NCC(=O)N2[C@@H]1c1ccc(O)cc1 | -0.898 (inactive)
COC(=O)c1ccc(OC)c(/C=C\CC(CCc2ccccc2)OC(=O)c2ccncc2)c1 (stereo unspecified) | 2.06 (inactive)
CCOC(=O)C[C@H]1[C@H](OC(=O)Cc2ccc3c(c2)OCO3)[C@@H](NC(=O)c2ccccc2)c2cc(OCCCO)ccc2N1C(=O)c1ccc2ccccc2n1 | -1.38 (inactive)
CCCNC(=O)[C@@]1(Sc2ccc(C)cc2)CC(=O)N(Cc2ccccc2)[C@@H]1c1ccc(CO)cc1I | 0.198 (inactive)
CC1(C)[C@@H]2CC(C(O)C3C=CC4C(=O)N(c5ccccc5)C(=O)C4N3Nc3ccccc3F)=C[C@@H]1C2 (stereo partly specified) | 1.01 (inactive)
COc1ccc(C#Cc2ccc3c(c2)[C@]2(C(=O)N3)[C@H](C(N)=O)[C@H]3C(=O)O[C@H](c4ccccc4)[C@H](c4ccccc4)N3[C@@H]2c2ccc(O)cc2)cc1 | -1.05 (inactive)
COc1ccc([Si](C)(C)[C@@H]2[C@@H](CCO)O[C@]3(C(=O)N(Cc4ccc(N5C(=O)c6ccccc6Oc6ccccc65)cc4)c4ccccc43)[C@H]2C)cc1 | -1.47 (inactive)
NC(=O)NCC#Cc1ccc2c(c1)[C@]1(C(=O)N2)[C@H](c2ccc(O)cc2)N2[C@H](c3ccccc3)[C@H](c3ccccc3)OC(=O)[C@H]2[C@@H]1C(=O)NC[C@H](O)c1ccccc1 | 0.716 (inactive)
CO[C@H]1O[C@H](CO)[C@@H](OC(=O)c2ccc(Br)cc2)[C@@H]2OC(=O)[C@H](Cc3cccc(Br)c3)C/C=C/C[C@@H](Cc3cccc(Br)c3)C(=O)O[C@@H]12 | -0.932 (inactive)
CO[C@H]1O[C@H](CO)[C@@H](OC(=O)Nc2cccc(F)c2)[C@H](OC(=O)Nc2ccc3c(c2)OCO3)[C@H]1OC(=O)Nc1ccc2c(c1)OCO2 | -1.14 (inactive)
CC(C)C[C@H]1NC(=O)[C@H](C)NC(=O)[C@@]23C(=O)N[C@@H](Cc4ccccc4)C2[C@H](C)[C@@]2(C)O[C@H]2C3/C=C/C/C=C\CNC1=O (stereo partly specified) | -0.271 (inactive)
Cc1ccc(C(C)CC(O)C2C=CC3C(=O)N(Cc4ccccc4)C(=O)C3N2n2cnnc2)o1 (stereo unspecified) | -1.34 (inactive)

SMILES | z-score
COCCCNC(=O)[C@@]1(Cc2ccccc2)COC(c2ccc(OCCCO)cc2)=N1 | 0.244 (inactive)
O=C1c2ccccc2[C@](Cc2ccccc2I)(C(=O)NC2CC2)[C@H](c2ccc(CO)cc2)N1Cc1ccccc1Cl | 0.623 (inactive)
CCOC(=O)C[C@H]1[C@H](OC(=O)Cc2ccc3c(c2)OCO3)[C@@H](NC(=O)c2ccccc2)c2cc(OCCCO)ccc2N1C(=O)c1ccccc1 | 0.323 (inactive)
CCOC(=O)C1=CC[C@@H](c2ccc(N(CC)CC)cc2)N(S(=O)(=O)c2ccc(C)cc2)[C@H]1c1ccc([N+](=O)[O-])cc1 | 0.325 (inactive)
COC(=O)C(CC#Cc1ccc2c(c1)[C@]1(C(=O)N2)[C@H](C(=O)N2CCc3cc(OC)c(OC)cc3C2)[C@H]2C(=O)O[C@H](c3ccccc3)[C@H](c3ccccc3)N2[C@@H]1c1ccc(OCCO)cc1)C(=O)OC | 0.21 (inactive)
CC(C)N1C(=O)c2ccccc2[C@](C)(C(=O)O)[C@@H]1c1ccc(CO)cc1 | 0.069 (inactive)
C=CCC(OC(C)=O)[C@@H]1[C@@H](N(Cc2ccc(-c3ccccc3)cc2)C(=O)c2cccc3ccccc23)c2cc(OCCCO)ccc2N1C(=O)c1ccc2ccccc2n1 (stereo partly specified) | 0.131 (inactive)
[N-]=[N+]=Nc1ccccc1[C@H]1OC(c2ccc(OCCCO)cc2)=N[C@@]1(Cc1ccccc1)C(=O)NCc1ccccc1 | -1.56 (inactive)
COCCCNC(=O)[C@]1(CCS(=O)(=O)c2ccccc2)N=C(c2ccc(OCCCO)cc2)O[C@@H]1c1ccccc1 | -0.243 (inactive)
NC(=O)NCC#Cc1ccc2c(c1)[C@]1(C(=O)N2)[C@H](c2ccc(OCCO)cc2)N2[C@H](c3ccccc3)[C@H](c3ccccc3)OC(=O)[C@H]2[C@@H]1C(=O)N1CCCCCCC1 | 0.252 (inactive)
O=C1C[C@@](C(=O)O)(c2ccc([N+](=O)[O-])cc2)[C@@H](c2ccc(CO)cc2)N1CC12CC3CC(CC(C3)C1)C2 | 0.689 (inactive)
O=C1C[C@@](C(=O)NCc2ccccc2)(c2ccc([N+](=O)[O-])cc2)[C@@H](c2ccc(CO)cc2I)N1C1CCCCC1 | 0.75 (inactive)
COc1cccc(C[C@H]2C[C@@H](CO[Si](C(C)C)(C(C)C)C(C)C)N3C(=O)[C@]4(C(C)=O)O[C@]23[C@H]2C(=O)N(C)C(=O)[C@H]24)c1 | -1.41 (inactive)
COCC(=C=CC[C@@H](O)c1ccccc1OCCO)C[C@@H](O)COCc1ccccc1 | 1.84 (inactive)
COC(=O)C(CC#Cc1ccc2c(c1)[C@]1(C(=O)N2)[C@H](C(=O)N2CCc3cc(OC)c(OC)cc3C2)[C@H]2C(=O)O[C@H](c3ccccc3)[C@H](c3ccccc3)N2[C@@H]1c1ccc(O)cc1)C(=O)OC | -0.216 (inactive)
CN1C(=O)C2C=CC(C(O)COCc3ccccc3)N(Nc3ccccc3)C2C1=O (stereo unspecified) | 0.105 (inactive)
Cc1ccccc1C(O)C1C=CC2C(=O)N(Cc3ccccc3)C(=O)C2N1n1cnnc1 (stereo unspecified) | 0.0882 (inactive)
